This is a sample that favours compounds with a hit; in the whole collection about 2.7% have one here.
TRPM1 prom inh – inhibitors of MITF-driven TRPM1 promoter in melanoma cells | AID 488899 | inhibition, % at 12.5 µM | 330,000 compounds, 0.83% hits | SK-MEL-5 TRPM1 promoter luciferase, 24 h;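 active = mean inhibition across replicates of 60% or more, whatever share of single replicates reaches that level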
CF NFkB inh – blocks PAF-induced NF-kB reporter in cystic fibrosis cells; AID 588850; inhibition, % at 5 µM; KKLEB NF-kB-GFP reporter, GFP fluorescence overnight; 360,000 compounds, 0.86% hits;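 active = at least 50% inhibition at 5 µM, scaled per plate between neutral and stimulator controls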;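 also: PAF is a Pseudomonas aeruginosa culture filtrate used as stimulus; plate controls were PAF-stimulated DMSO wells for no effect and unstimulated DMSO wells for full effect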
KKLEB tox – reduces viability of KKLEB cystic fibrosis airway cells | AID 602141 | KKLEB CF airway cells viability, ATPlite luminescence, overnight; hits give low values; cells stimulated with P. aeruginosa culture filtrate | activity change (cytotoxicity), % at 5 µM | 360,000 compounds, 0.36% hits;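 active = corrected activity change at or below -50% at 5 µM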
HIF-2a inh – HIF-2a inhibition; inhibition, % at 18.8 µM; 360,000 compounds, 0.72% hits; 786-0 RCC cells HIF-2a reporter, luciferase luminescence, overnight;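 active = inhibition of the luminescence signal of 40% or more relative to plate controls, in a single-dose primary screen at 18.75 µM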
Shn3 3UTR inh – Schnurri-3 reporter inhibition in Clone20 osteoblasts | inhibition, % at 12.5 µM | Clone20 osteoblast Shn3 3'UTR firefly luciferase, 24 h | 360,000 compounds, 0.52% hits;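 active = mean inhibition of at least 75% with every replicate also reaching 75%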;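 also: 0% = median of neutral control wells and 100% = pilot-screen positive control compound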
Peg3 prom inh-1 – Peg3 promoter activity inhibition | AID 588405 | inhibition, % at 20 µM | HeLa PEG-Prom luciferase reporter, luminescence, overnight | 360,000 compounds, 1.7% hits;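 active = inhibition of at least 50% at 20 µM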
Peg3 prom inh-2 – confirmation of Peg3 promoter inhibitors; shares compounds with Peg3 prom inh-1; HeLa PEG-Prom luciferase reporter, luminescence, overnight; inhibition, % at 20 µM; 1,300 compounds, 84% hits; AID 602417;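 active = at 20 µM dose, 40% or more inhibition averaged across four replicates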
Numbers without * were called inactive.

What do the screens show for `CC(=O)c1c(C(C)=O)c(C)n(Cc2ccccc2)c1C`?
TRPM1 prom inh: 11.7; CF NFkB inh: -1.3; KKLEB tox: -0.4; HIF-2a inh: -10.7; Shn3 3UTR inh: 20.9; Peg3 prom inh-1: 12.9

How did O=C(CSc1nnc(CNC(=O)c2ccccc2)o1)NCCc1ccccc1 do in these assays?
TRPM1 prom inh: 23.7; CF NFkB inh: -0.7; KKLEB tox: 3.5; HIF-2a inh: 9.9; Shn3 3UTR inh: 1.3; Peg3 prom inh-1: 13.8

How did C=CCNCc1ccc(C(=O)NCCCCCCC)cc1[N+](=O)[O-] do in these assays?
TRPM1 prom inh: -22.1; CF NFkB inh: -5.5; KKLEB tox: 10.2; HIF-2a inh: -64.2; Shn3 3UTR inh: 4.1; Peg3 prom inh-1: -45.2

Results for CCCC(=O)NC(c1ccc(C(C)C)cc1)c1ccc2cccnc2c1O (centres undefined) ?
TRPM1 prom inh: 49.4; CF NFkB inh: -6.4; KKLEB tox: -4.9; HIF-2a inh: 18.3; Shn3 3UTR inh: 90.9*; Peg3 prom inh-1: 66.7*; Peg3 prom inh-2: 70.0*

Results for COCCOC(=O)c1[nH]c2c(c1C)C(=O)CC(c1cc(OC)c(OC)c(OC)c1)C2 (centres undefined) ?
TRPM1 prom inh: 12.7; CF NFkB inh: -16.1; KKLEB tox: -5.2; HIF-2a inh: 13.7; Shn3 3UTR inh: 78.6; Peg3 prom inh-1: 18.8

How did Cc1ccc(C2(CCNCc3ccc(N(C)C)cc3)CCOC(C(C)C)C2)cc1 (centres undefined) do in these assays?
TRPM1 prom inh: 36.3; CF NFkB inh: -15.5; KKLEB tox: 21.7; HIF-2a inh: 6.0; Shn3 3UTR inh: 17.1; Peg3 prom inh-1: 56.3*; Peg3 prom inh-2: 62.9*

What do the screens show for `Cc1cc(NC(=O)c2cc(-c3ccc(C)s3)nc3ccccc23)no1`?
TRPM1 prom inh: -16.7; CF NFkB inh: -43.9; KKLEB tox: 1.4; HIF-2a inh: 0.1; Shn3 3UTR inh: -11.6; Peg3 prom inh-1: 1.3

How did O=C(CCN1C(=O)/C(=C/c2cccs2)SC1=S)N1CCCCC1 do in these assays?
TRPM1 prom inh: 7.4; CF NFkB inh: 46.6; KKLEB tox: 16.4; HIF-2a inh: -24.1; Shn3 3UTR inh: 8.6; Peg3 prom inh-1: 112.1*; Peg3 prom inh-2: 91.6*

What do the screens show for `O=[N+]([O-])c1cc(-c2csc(NCCc3nc4cc(Cl)c(N5CCCCC5)cc4n3CCCO)n2)ccc1Cl`?
TRPM1 prom inh: -11.3; CF NFkB inh: -33.6; KKLEB tox: 10.6; HIF-2a inh: 19.5; Shn3 3UTR inh: -6.3; Peg3 prom inh-1: -4.0

Results for C#CCn1cc[n+](CC(=O)N(C)C)c1 ?
TRPM1 prom inh: 6.0; CF NFkB inh: -10.5; KKLEB tox: 6.4; HIF-2a inh: -5.9; Shn3 3UTR inh: 3.3; Peg3 prom inh-1: 5.8

How did COc1cc(/C=C2\SC(=S)N(CCC(=O)N3CCCCC3)C2=O)cc(OC)c1OC do in these assays?
TRPM1 prom inh: 13.1; CF NFkB inh: 26.5; KKLEB tox: 0.9; HIF-2a inh: 22.4; Shn3 3UTR inh: -10.1; Peg3 prom inh-1: 67.8*; Peg3 prom inh-2: 47.1*

Results for O=C(Cc1csc(Nc2nc(=S)[nH]c3ccccc23)n1)NCc1ccccc1Cl ?
TRPM1 prom inh: 31.4; CF NFkB inh: 14.9; KKLEB tox: -14.5; HIF-2a inh: -3.4; Shn3 3UTR inh: 0.2; Peg3 prom inh-1: 50.9*; Peg3 prom inh-2: 44.4*

How did Cc1ccc2sc(N(CCCN(C)C)C(=O)c3ccc(S(=O)(=O)N(C)Cc4ccccc4)cc3)nc2c1C do in these assays?
TRPM1 prom inh: 77.9*; CF NFkB inh: 28.9; KKLEB tox: -33.1; HIF-2a inh: 1.0; Shn3 3UTR inh: -66.0; Peg3 prom inh-1: 65.5*; Peg3 prom inh-2: 95.8*

What do the screens show for `CC[C@H]1C=C[C@@H](C(C(=O)OC)C(=O)OC)CN1C(C)=O`?
TRPM1 prom inh: 1.4; CF NFkB inh: 3.4; KKLEB tox: 3.9; HIF-2a inh: 5.8; Shn3 3UTR inh: -2.1; Peg3 prom inh-1: 8.2

How did O=C(NCc1ccccc1)c1cc(C2COCCN2C(=O)c2ccc(Cl)cc2)on1 (centres undefined) do in these assays?
CF NFkB inh: -0.2; KKLEB tox: 7.8; HIF-2a inh: 12.1; Shn3 3UTR inh: -11.8; Peg3 prom inh-1: 5.9

How did CC(C)(C)NS(=O)(=O)c1cc(C(=O)O)ccc1Cl do in these assays?
TRPM1 prom inh: -12.5; CF NFkB inh: 9.9; KKLEB tox: 0.0; HIF-2a inh: 12.7; Shn3 3UTR inh: -18.5; Peg3 prom inh-1: 9.8

What do the screens show for `CCCCn1c(N)c(N(CC(C)C)C(=O)c2cc(Br)c(Br)s2)c(=O)[nH]c1=O`?
TRPM1 prom inh: 35.0; CF NFkB inh: 14.9; KKLEB tox: -6.5; HIF-2a inh: -2.8; Shn3 3UTR inh: 5.8; Peg3 prom inh-1: 81.2*; Peg3 prom inh-2: 41.4*

What do the screens show for `O=C(Nc1nc2ccccc2[nH]1)c1ccccc1F`?
TRPM1 prom inh: 87.0*; CF NFkB inh: 8.1; KKLEB tox: -29.8; HIF-2a inh: 75.4*; Shn3 3UTR inh: 79.9; Peg3 prom inh-1: 93.0*; Peg3 prom inh-2: 81.5*

What do the screens show for `CC(=O)Nc1ccc(NC(=O)c2nc(S(=O)(=O)Cc3ccccc3)ncc2Cl)cc1`?
TRPM1 prom inh: 87.5*; CF NFkB inh: 96.4*; KKLEB tox: -77.0*; HIF-2a inh: -0.2; Shn3 3UTR inh: 94.9*; Peg3 prom inh-1: 101.6*; Peg3 prom inh-2: 95.5*

How did CC1CCCN(c2ncnc3c2cnn3-c2ccc(Cl)cc2)C1 (centres undefined) do in these assays?
TRPM1 prom inh: 92.1*; CF NFkB inh: -60.4; KKLEB tox: -64.1*; HIF-2a inh: 82.2*; Shn3 3UTR inh: 77.6; Peg3 prom inh-1: 72.8*; Peg3 prom inh-2: 85.7*

Results for CSCCC(C(=O)NC1CCCC1)n1c(C2CCCC2)nc2ccccc21 (centres undefined) ?
HIF-2a inh: 8.7

What do the screens show for `CCN(CC)CCSc1nnc2c3cc(C)ccc3n(Cc3ccccc3)c2n1`?
CF NFkB inh: -30.8; KKLEB tox: -6.4; HIF-2a inh: 14.5; Shn3 3UTR inh: 18.2; Peg3 prom inh-1: 63.9*; Peg3 prom inh-2: 46.3*

What do the screens show for `Cc1ccccc1-c1nc(CN2CCC(C(=O)NC3CC3)CC2)c(C)o1`?
TRPM1 prom inh: 0.6; CF NFkB inh: -3.7; KKLEB tox: 4.4; HIF-2a inh: 5.6; Shn3 3UTR inh: -6.8; Peg3 prom inh-1: -14.3

How did COc1cc(OC)cc(C(=O)Nc2ccccc2-c2nnn(CC(=O)Nc3cc(C)on3)n2)c1 do in these assays?
TRPM1 prom inh: -0.9; CF NFkB inh: 17.1; KKLEB tox: -6.9; HIF-2a inh: 7.5; Shn3 3UTR inh: -0.9; Peg3 prom inh-1: 71.0*; Peg3 prom inh-2: 19.2

Source: PubChem BioAssay
